# The panel holds about 79,000 compounds, 15% with a hit somewhere; the sample as a whole holds those more often. Unmarked numbers belong to inactive results. The source made the active and inactive calls. No stated cut-off is given here; in the data, active means growth inhibition above about 70%; inactive means the rest.
# Experiment: NCI Yeast Anticancer Drug Screen. Data for the mlh1 strain (AID 171);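 further: 0% = growth of vehicle-treated control cultures of the same strain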
# Conditions: S. cerevisiae mlh1 strain growth inhibition, active compounds read high
# Procedure: Growth inhibition of yeast strains with defined genetic alterations is measured as a screen for potential anti-cancer activity. Selected strains with alterations in DNA damage repair or cell cycle control were exposed to compounds and growth inhibition was measured relative to vehicle treated controls. The strain used in this assay is mlh1
SMILES,growth inhibition (at 1.2 µM) [%],growth inhibition (at 3.7 µM) [%],growth inhibition (at 11.0 µM) [%],growth inhibition (at 33.0 µM),growth inhibition (at 100.0 µM)
O=C(N/N=C\c1c(Cl)cccc1Cl)N/N=C/c1c(Cl)cccc1Cl,-13,-7,-3,-9%,-8%
S=C(S)NCC1CCC(CNC(=S)S)CC1 (stereo not given),-4,15,5,32%,71% (active)
C=C(CCCO)[C@@H]1CC[C@@](C)(O)[C@H]1C,-20,-23,-39,-31%,-48%
Oc1ccc(C=Nc2ccccc2O)cc1,32,45,36,45%,73% (active)
COCCCN(Cc1cc(OC)c(OC)c(OC)c1)C(=S)Nc1cccc(Cl)c1,0,-19,-38,-30%,31%
CC1OC(OC2CCCc3c(O)c4c(c(O)c32)C(=O)c2ccccc2C4=O)CC(N)C1O (stereo not given),-11,-6,16,94% (active),99% (active)
Cc1cc(Cl)nc2nc(Cl)c(N)cc12,-16,-2,-2,14%,80% (active)
C(=N/NC1=NCCN1)/c1c2ccccc2c(/C=N\NC2=NCCN2)c2ccccc12,11,16,21,73% (active),90% (active)

# Source: PubChem BioAssay (NCI)
